# In PubChem BioAssay:
# A number with no mark means an inactive call.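 Rule for the calls, unless noted: active = aptamer binding inhibition above 30%, about 3 SD of noise from non-fluorescent compounds; inactive = inhibition at or below 30%.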
# Biological target: Integrin beta-1 (Homo sapiens) + Integrin alpha-4 (Homo sapiens) (UniProt P13612+P05556)
# Experiment: alpha4beta1 integrin LIBS antibody binding reduction – U937 cells, HUTS-21 mAb, flow cytometry, validation set, VLA-4 allosteric modulator project, pilot screen (AID 2674;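 active = inhibition above 50%, about 3 SD of the validation set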;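 note: antibody binding induced by the VLA-4 ligand LDV present at three times its Kd; 0% = LDV ligand with antibody and no compound and 100% = antibody without LDV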)
# Settings: HUTS-21 LIBS mAb binding, at 6.7 µM, active compounds read high
# Integrin beta-1 (Homo sapiens) + Integrin alpha-4 (Homo sapiens), sequence (P05556 whole entry, looked up): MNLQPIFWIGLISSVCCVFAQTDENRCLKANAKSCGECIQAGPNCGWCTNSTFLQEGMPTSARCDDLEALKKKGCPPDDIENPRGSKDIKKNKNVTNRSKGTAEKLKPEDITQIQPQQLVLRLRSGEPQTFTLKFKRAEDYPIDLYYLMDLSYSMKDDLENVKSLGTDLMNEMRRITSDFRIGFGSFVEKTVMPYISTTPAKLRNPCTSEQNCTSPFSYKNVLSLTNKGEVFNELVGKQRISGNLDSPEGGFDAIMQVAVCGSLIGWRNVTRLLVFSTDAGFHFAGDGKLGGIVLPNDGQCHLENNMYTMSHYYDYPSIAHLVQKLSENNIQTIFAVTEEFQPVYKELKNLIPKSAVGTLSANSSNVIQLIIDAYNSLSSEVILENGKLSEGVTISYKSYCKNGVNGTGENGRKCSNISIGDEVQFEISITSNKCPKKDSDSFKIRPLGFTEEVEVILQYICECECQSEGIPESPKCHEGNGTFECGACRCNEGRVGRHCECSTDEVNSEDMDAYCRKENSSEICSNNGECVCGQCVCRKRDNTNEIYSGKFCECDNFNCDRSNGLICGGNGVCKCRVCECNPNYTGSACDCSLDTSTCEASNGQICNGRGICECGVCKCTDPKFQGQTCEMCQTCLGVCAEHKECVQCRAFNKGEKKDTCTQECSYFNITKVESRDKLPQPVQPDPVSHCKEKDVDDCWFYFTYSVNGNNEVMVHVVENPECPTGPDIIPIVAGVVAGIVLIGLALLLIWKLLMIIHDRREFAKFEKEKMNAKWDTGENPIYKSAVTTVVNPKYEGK
# Integrin beta-1 (Homo sapiens) + Integrin alpha-4 (Homo sapiens), sequence (P13612 whole entry, looked up): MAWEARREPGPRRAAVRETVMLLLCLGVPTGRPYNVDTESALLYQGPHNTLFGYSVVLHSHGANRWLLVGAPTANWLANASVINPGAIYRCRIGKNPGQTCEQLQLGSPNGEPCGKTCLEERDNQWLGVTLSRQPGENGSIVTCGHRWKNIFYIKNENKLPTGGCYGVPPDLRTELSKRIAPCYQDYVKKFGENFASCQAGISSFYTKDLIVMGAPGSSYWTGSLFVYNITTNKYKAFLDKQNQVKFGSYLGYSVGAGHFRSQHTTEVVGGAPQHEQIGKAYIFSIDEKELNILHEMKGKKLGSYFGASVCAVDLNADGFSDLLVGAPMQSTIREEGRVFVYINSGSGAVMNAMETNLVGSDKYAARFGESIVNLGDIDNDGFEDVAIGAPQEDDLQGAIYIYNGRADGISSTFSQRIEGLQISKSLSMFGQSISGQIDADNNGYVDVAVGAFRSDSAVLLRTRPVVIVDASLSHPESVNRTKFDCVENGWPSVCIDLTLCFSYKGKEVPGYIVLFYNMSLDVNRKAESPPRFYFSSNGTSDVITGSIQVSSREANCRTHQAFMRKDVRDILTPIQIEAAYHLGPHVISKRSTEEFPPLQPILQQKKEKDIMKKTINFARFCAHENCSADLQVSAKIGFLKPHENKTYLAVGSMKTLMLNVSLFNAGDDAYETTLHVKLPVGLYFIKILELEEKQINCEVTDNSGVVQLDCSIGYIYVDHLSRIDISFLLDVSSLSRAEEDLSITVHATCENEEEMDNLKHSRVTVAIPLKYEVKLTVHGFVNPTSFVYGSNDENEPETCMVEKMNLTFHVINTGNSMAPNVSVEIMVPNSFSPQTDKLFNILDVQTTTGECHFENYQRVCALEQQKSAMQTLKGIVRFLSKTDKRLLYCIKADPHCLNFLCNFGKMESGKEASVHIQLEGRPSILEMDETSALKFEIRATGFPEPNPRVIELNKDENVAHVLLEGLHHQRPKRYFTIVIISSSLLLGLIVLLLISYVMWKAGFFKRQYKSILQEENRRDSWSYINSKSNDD
row,Compound,inhibition
1,C[C@]12CCC(=O)C(O)=C1CC[C@@H]1[C@@H]2CC[C@]2(C)C(=O)CC[C@@H]12,10.3%
2,CN1[C@@H]2CC[C@H]1CC(OC(=O)C1C=Nc3ccccc31)C2 (stereo partly drawn),20.3%
3,O=C1CSC2N1CCNC21CCCCC1 (stereo not drawn),-31.6%
4,C[C@H]1CCCC(=O)CCCCCc2cc(O)cc(O)c2C(=O)O1,0.59%
5,CC(=O)Nc1cc([As](=O)(O)O)ccc1O,0.59%
6,NCC(O)c1ccc(O)cc1 (stereo not drawn),-2.27%

# System: not listed separately
# Experiment: calorie-restriction mimetic ROS inhibitors, yeast – validation compound set, pilot screen (AID 2706;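 active = superoxide response below 65% of plate, a cut near 3 SD across the whole screen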;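 note: yeast exposed to compound for one week at 30 degrees C before staining; 100% = mean of all compound wells on the same plate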)
# Settings: S. cerevisiae aging, superoxide DHE fluorescence; at 10 µM; active compounds read low
row,Compound,superoxide response (% of plate)
1,CCC(COC(=O)c1cc(OC)c(OC)c(OC)c1)(c1ccccc1)N(C)C (stereo not drawn),93.6%
2,Nc1ccc([As](=O)(O)O)cc1,108%
3,CCCC(C)(COC(N)=O)COC(=O)NC(C)C (stereo not drawn),94.5%
4,c1cnc2c(c1)ccc1ncccc12,83.3%
5,NCCc1ccc(O)cc1,94.8%
6,C[C@]12CC[C@@H]3c4ccc(O)c(O)c4CC[C@H]3[C@@H]1CC[C@@H]2O,101%
7,CC(CCc1ccccc1)NC(C)C(O)c1ccc(O)cc1 (stereo not drawn),111%
8,Clc1ccc(COC(Cn2ccnc2)c2ccc(Cl)cc2Cl)c(Cl)c1 (stereo not drawn),76.7%
9,CC12CN3CC(c4ccccc4)(CN(C1)C31CCCCC1)C2=O,90.5%
10,c1ccc2c(c1)OCC(C1=NCCN1)O2 (stereo not drawn),90.8%
11,COc1cc(/C=C2\C(=O)NC(=O)N(c3ccccc3)C2=O)c([N+](=O)[O-])cc1OC,102%
12,CC12CCC3C(CC=C4CC5(CCC43C)OCCO5)C1CCC2=O (stereo not drawn),95.3%
13,COc1ccc2c3c([nH]c2c1)C(C)=NCC3,102%
14,CCCC(=O)OCC[N+](C)(C)C,92.5%
15,C[C@]12CCC(=O)C=C1CC[C@@H]1[C@@H]2C(=O)C[C@]2(C)C(=O)CC[C@@H]12,76.3%
16,Cc1nc2ccccc2c(=O)n1-c1ccc(C(=O)O)cc1,96.8%
17,Cc1c2ccncc2c(C)c2c1[nH]c1ccccc12,84.9%
18,CC/C(=C\C=C\[C@@H]1C=C[C@@H]2CCC[C@H]2[C@@H]1C(=O)c1ccc[nH]1)[C@@H]1O[C@@H]([C@@H](C)C(=O)O)CC[C@@H]1C,94%
19,C[C@]12CCC(=O)C(O)=C1CC[C@@H]1[C@@H]2CC[C@]2(C)C(=O)CC[C@@H]12,97.5%
20,CN1[C@@H]2CC[C@H]1CC(OC(=O)C1C=Nc3ccccc31)C2 (stereo partly drawn),111%
21,C[C@H]1CCCC(=O)CCCCCc2cc(O)cc(O)c2C(=O)O1,101%
22,CC(=O)Nc1cc([As](=O)(O)O)ccc1O,92.8%
23,NCC(O)c1ccc(O)cc1 (stereo not drawn),94.8%

# Biological target: Beta-adrenergic receptor kinase 1 (Homo sapiens) (UniProt P25098)
# Experiment: GRK2 binders displacing RNA aptamer, biochemical, validation, human GRK2, bead flow cytometry (AID 488806)
# Settings: bead-bound GRK2, FAM-aptamer displacement, at 10 µM, active compounds read high
# Beta-adrenergic receptor kinase 1 (Homo sapiens), sequence (P25098 whole entry, looked up): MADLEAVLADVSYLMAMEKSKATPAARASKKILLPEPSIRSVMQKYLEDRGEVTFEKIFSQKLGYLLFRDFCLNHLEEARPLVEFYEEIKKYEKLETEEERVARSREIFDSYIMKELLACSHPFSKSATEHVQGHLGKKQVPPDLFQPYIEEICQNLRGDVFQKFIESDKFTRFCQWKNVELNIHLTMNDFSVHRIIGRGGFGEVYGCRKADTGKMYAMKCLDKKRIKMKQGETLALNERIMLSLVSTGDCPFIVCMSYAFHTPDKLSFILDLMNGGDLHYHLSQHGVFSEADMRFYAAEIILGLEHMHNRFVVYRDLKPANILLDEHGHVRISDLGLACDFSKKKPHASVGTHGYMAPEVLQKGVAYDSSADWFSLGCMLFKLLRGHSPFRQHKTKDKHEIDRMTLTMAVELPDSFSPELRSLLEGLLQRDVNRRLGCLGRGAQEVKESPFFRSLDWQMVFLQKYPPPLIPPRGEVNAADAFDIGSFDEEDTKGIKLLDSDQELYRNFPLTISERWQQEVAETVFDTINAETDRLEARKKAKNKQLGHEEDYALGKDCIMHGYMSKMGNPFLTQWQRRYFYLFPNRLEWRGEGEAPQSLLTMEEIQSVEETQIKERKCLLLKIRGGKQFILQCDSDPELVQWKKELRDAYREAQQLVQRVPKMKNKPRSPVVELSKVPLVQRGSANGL
row,Compound,aptamer binding inhibition
1,CCC(COC(=O)c1cc(OC)c(OC)c(OC)c1)(c1ccccc1)N(C)C (stereo not drawn),1%
2,Nc1ccc([As](=O)(O)O)cc1,2%
3,CCCC(C)(COC(N)=O)COC(=O)NC(C)C (stereo not drawn),6%
4,c1cnc2c(c1)ccc1ncccc12,8%
5,NCCc1ccc(O)cc1,2%
6,C[C@]12CC[C@@H]3c4ccc(O)c(O)c4CC[C@H]3[C@@H]1CC[C@@H]2O,-1%
7,CC(CCc1ccccc1)NC(C)C(O)c1ccc(O)cc1 (stereo not drawn),1%
8,Clc1ccc(COC(Cn2ccnc2)c2ccc(Cl)cc2Cl)c(Cl)c1 (stereo not drawn),4%
9,CC12CN3CC(c4ccccc4)(CN(C1)C31CCCCC1)C2=O,4%
10,c1ccc2c(c1)OCC(C1=NCCN1)O2 (stereo not drawn),1%
11,COc1cc(/C=C2\C(=O)NC(=O)N(c3ccccc3)C2=O)c([N+](=O)[O-])cc1OC,3%
12,CC12CCC3C(CC=C4CC5(CCC43C)OCCO5)C1CCC2=O (stereo not drawn),3%
13,COc1ccc2c3c([nH]c2c1)C(C)=NCC3,-10%
14,CCCC(=O)OCC[N+](C)(C)C,4%
15,C[C@]12CCC(=O)C=C1CC[C@@H]1[C@@H]2C(=O)C[C@]2(C)C(=O)CC[C@@H]12,3%
16,Cc1nc2ccccc2c(=O)n1-c1ccc(C(=O)O)cc1,3%
17,Cc1c2ccncc2c(C)c2c1[nH]c1ccccc12,-5%
18,CC/C(=C\C=C\[C@@H]1C=C[C@@H]2CCC[C@H]2[C@@H]1C(=O)c1ccc[nH]1)[C@@H]1O[C@@H]([C@@H](C)C(=O)O)CC[C@@H]1C,2%
19,C[C@]12CCC(=O)C(O)=C1CC[C@@H]1[C@@H]2CC[C@]2(C)C(=O)CC[C@@H]12,1%
20,CN1[C@@H]2CC[C@H]1CC(OC(=O)C1C=Nc3ccccc31)C2 (stereo partly drawn),0%
21,O=C1CSC2N1CCNC21CCCCC1 (stereo not drawn),0%
22,C[C@H]1CCCC(=O)CCCCCc2cc(O)cc(O)c2C(=O)O1,-1%
23,CC(=O)Nc1cc([As](=O)(O)O)ccc1O,0%
24,NCC(O)c1ccc(O)cc1 (stereo not drawn),2%
